Laboratory results from PubChem BioAssay (Tox21).
Some structures have more than one record in an assay (separate samples or runs), and their calls can disagree. The source made the active and inactive calls. A call without a number means that no potency is given here. Calls come from the whole dose curve; as a rule, active = well fitted activation curve with a large enough effect in the repeat runs; inconclusive = weak or mixed curves; inactive = flat fitted curve, though single readings scatter.

experiment: A CellTox Green Cytotoxicity Assay to monitor cytotoxicity in HepG2 cells - 0 hour (AID 1224882); conditions: CellTox Green fluorescence; series mostly up to 76.8 µM; note: nearly all actives have a fitted effect of over 35% in size
Source text: National Center for Advancing Translational Sciences [NCATS]
NIH Chemical Genomics Center [NCGC]
U.S. Environmental Protection Agency [EPA]
National Institutes of Environmental Health Sciences [NIEHS]
National Toxicology Program [NTP]
Cell-based models are critical for drug discovery. Determining the natural cytotoxic effects resulting from test compounds is an essential research activity. A CellTox Green Cytotoxicity Assay to monitor cytotoxicity in real time of continues cell culture during 40 hours of the compound treatment was used to screen Tox21 10K library compounds in HepG2 cells. CellTox Green Cytotoxicity Assay is a nonlytic, homogeneous, biofluorescent method to measure cytotoxicity in cell culture after experimental manipulation. The assay system uses a proprietary asymmetric cyanine dye that is excluded from viable cells but preferentially stains the dead cell's DNA. […] Viable cells produce no appreciable increases in fluorescence. Therefore, the fluorescence signal produced by the binding interaction with dead cell DNA is proportional to cytotoxicity.
The mixture of HepG2 cell suspension and reagents were dispensed at 600cells/6 ul/well in 1536-well tissue culture treated black solid bottom plates using a Multidrop dispenser. After the assay plates were incubated at a 37 C/5% CO2 incubator for 5 hours, 23 nL of compounds dissolved in DMSO, positive and negative controls was transferred to the assay plate by a pintool work station. The plates were incubated at 37 C for 40 hours. The fluorescence intensity were measured at 0h, 8h, 16h, 24h, 32h and 40h time points using ViewLux plate reader during compound treatment.
Potency is the fitted concentration of half-maximal effect.

Structure (SMILES) | Potency
Cc1ccccc1[N+](=O)[O-] | inactive
N#Cc1cc(Br)c(O)c(Br)c1 | inactive
CC(C)(C)c1ccccc1O | inactive
CNC(=O)Oc1cccc2c1OC(C)(C)O2 | inactive
OCC(O)CO | inactive
N#CCCCl | inactive
CNC(=O)N(C)c1nnc(C(C)(C)C)s1 | inactive
Oc1ccc(-c2ccccc2)cc1 | inactive
COc1ccc(C(CN(C)C)C2(O)CCCCC2)cc1 (stereo not given) | inactive
C=CCN(CC=C)C(=O)C(Cl)Cl | inactive
c1ccc(-c2cccc(-c3ccccc3)c2)cc1 | inactive
C1=Cc2cccc3cccc1c23 | inactive
Nn1cnnc1 | inactive
CC(C)(c1cc(Cl)c(O)c(Cl)c1)c1cc(Cl)c(O)c(Cl)c1 | inactive
Oc1cc(Cl)ccc1Oc1ccc(Cl)cc1Cl | 50.1 µM (active) and inactive
CC(C)(OOC(C)(C)c1ccccc1)c1ccccc1 | inactive
CCN(CC)N=O | inactive
Cc1cc(Cl)ccc1OCCCC(=O)O | inactive
C=CCc1ccc2c(c1)OCO2 | inactive
C[C@]12CCC(=O)C[C@@H]1CC[C@@H]1[C@@H]2CC[C@]2(C)[C@@H](O)CC[C@@H]12 | inactive

Structure (SMILES) | Potency
C=CC(=O)OCCO | inactive
CC(C)c1ccc(CO)cc1 | inactive
CCC(=O)O[C@H]1CC[C@H]2[C@@H]3CCC4=CC(=O)CC[C@]4(C)[C@H]3CC[C@]12C | inactive
Nc1ccc(Cl)c(Cl)c1 | inactive
N[C@@H](Cc1ccc(N(CCCl)CCCl)cc1)C(=O)O | inactive
Brc1ccc(Oc2cc(Br)c(Br)cc2Br)c(Br)c1 | inactive
CCOc1cc(Oc2ccc(C(F)(F)F)cc2Cl)ccc1[N+](=O)[O-] | inactive
Cc1ccc(OP(=O)(Oc2ccc(C)cc2)Oc2ccc(C)cc2)cc1 | inactive
CCOC(=S)S | inactive
COP(=S)(OC)Oc1ccc([N+](=O)[O-])cc1 | inactive
C=CCc1ccc(OC)cc1 | inactive
COC(=O)c1sccc1S(=O)(=O)NC(=O)Nc1nc(C)nc(OC)n1 | inactive
Cc1c(COC(=O)[C@@H]2[C@H](/C=C(\Cl)C(F)(F)F)C2(C)C)cccc1-c1ccccc1 | inactive
Nc1ccncc1 | inactive
CC(C)Oc1cc(-n2nc(C(C)(C)C)oc2=O)c(Cl)cc1Cl | inactive
CCC(C)c1ccc(O)cc1 (stereo not given) | inactive
Clc1nc(Cl)nc(Cl)n1 | inactive
CN(C)c1ccc(C(=O)c2ccc(N(C)C)cc2)cc1 | inactive
C=C(C)C(=O)OCC1CO1 (stereo not given) | inactive
CC1(C)C(C=C(Cl)Cl)C1C(=O)OC(C#N)c1cccc(Oc2ccccc2)c1 (stereo not given) | inactive
